From PubChem BioAssay
The source made the active and inactive calls.

Legend:
[1] = compound effects on lung adenocarcinoma cell viability – A549, calcein-AM fluorescence, 48 h, basal, profiling panel (AID 1162); conditions: higher = more signal
[2] = compound effects on differentiated 3T3-L1 adipocyte viability – cell-based, 3T3-L1 adipocytes, calcein-AM fluorescence, 48 h, basal, profiling panel (AID 1163); conditions: 3T3-L1 adipocytes viability, higher = more signal
[3] = compound effects on hepatocellular carcinoma cell viability – HepG2, calcein-AM fluorescence, 48 h, basal, profiling panel (AID 1164); conditions: higher = more signal
[4] = compound effects on multiple myeloma cell viability – MM1S, calcein-AM fluorescence, 48 h, basal, profiling panel (AID 1165); conditions: higher = more signal
[5] = calcein-AM signal in unstimulated myeloma cells – cell-based, calcein-AM fluorescence, 48 h, PK04 Diversity Set, profiling panel (AID 1166); conditions: RPMI8226 myeloma viability, higher = more signal;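 also: cells grown under basal conditions without added stimulus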
[6] = JC-1 mitochondrial signal, unstimulated HepG2 cells – cell-based, JC-1 fluorescence, 24 h, 100 nL compound, profiling panel (AID 1167); conditions: HepG2 mitochondrial potential, higher = more signal
[7] = JC-1 mitochondrial signal, unstimulated adipocytes – cell-based, JC-1 fluorescence, 3T3-L1 adipocytes, 24 h, 100 nL compound, profiling panel (AID 1168); conditions: JC-1 mitochondrial fluorescence, higher = more signal, called active from +8 up or from −8 down
[8] = JC-1 mitochondrial signal, unstimulated myeloma cells – cell-based, JC-1 fluorescence, RPMI8226, 24 h, 100 nL compound, profiling panel (AID 1169); conditions: JC-1 mitochondrial potential fluorescence, higher = more signal
[9] = JC-1 mitochondrial signal, unstimulated MM1S myeloma – cell-based, JC-1 fluorescence, 24 h, 100 nL compound, profiling panel (AID 1170); conditions: MM1S mitochondrial potential, higher = more signal
[10] = resazurin metabolic signal in A549 cells – cell-based, resazurin fluorescence, 24 h, PK04 Diversity Set, profiling panel (AID 1171); conditions: A549 viability, higher = more signal, called active from +8 up or from −8 down
Also: test concentration not given here.

Compound | z-score [1] | z-score [2] | z-score [3] | z-score [4] | z-score [5] | z-score [6] | z-score [7] | z-score [8] | z-score [9] | z-score [10]
COC(=O)C(CC#Cc1ccc2c(c1)[C@]1(C(=O)N2)[C@H](C(=O)O)[C@H]2C(=O)O[C@H](c3ccccc3)[C@H](c3ccccc3)N2[C@@H]1c1ccc(O)cc1)C(=O)OC | -0.389 | -0.405 | 0.0982 | -0.0724 | -0.263 | -2.08 | -0.269 (inactive) | -0.28 | -0.331 | 0.831 (inactive)
COCCOC(=O)N1C(=O)[C@@]2(c3cc(C#CC4=CCCCC4)ccc31)[C@H](C(=O)Nc1nc3ccccc3s1)[C@H]1C(=O)O[C@H](c3ccccc3)[C@H](c3ccccc3)N1[C@@H]2c1ccccc1OCCO | -0.812 | 2.14 | -0.789 | -1.59 | -2.27 | -2.7 | -0.2 (inactive) | -0.849 | -1.29 | 0.163 (inactive)
CCOC(=O)C[C@H]1[C@H](OC(=O)Cc2ccc3c(c2)OCO3)[C@@H](NC(=O)c2ccc3ccccc3c2)c2cc(OCCCO)ccc2N1C(=O)c1ccccc1 | 1.38 | -0.377 | 0.778 | -0.41 | -0.377 | 1.27 | 1.14 (inactive) | 0.621 | -0.334 | 0.859 (inactive)
COc1ccc(C(=O)Nc2ccc(CN3C(=O)[C@@]4(O[C@@H](CCn5cc([C@H](O)c6ccccc6)nn5)[C@H]([Si](C)(C)c5ccc(OC)cc5)[C@H]4C)c4ccccc43)cc2)cc1 | -0.443 | -0.196 | -4.62 | -2.72 | -3.02 | 1.73 | 1.17 (inactive) | -1.1 | -2.26 | -1.15 (inactive)
COCC(=C=CC[C@@H](O)c1ccccc1OCCO)C[C@@H](O)c1cc(Cl)cc(Cl)c1O | 0.14 | -0.407 | 0.0467 | -3.32 | -3.44 | -2.21 | -1.69 (inactive) | -0.881 | -1.15 | -0.106 (inactive)
C=CC[C@@]1(C(=O)NCc2ccccc2)N=C(c2ccc(OCCCO)cc2)O[C@@H]1c1ccccc1N=[N+]=[N-] | -0.586 | 0.117 | 0.317 | -1.48 | -1.26 | -0.827 | 0.693 (inactive) | -1 | -0.85 | -0.307 (inactive)
CN1C2C=C(CCCO)C(C3C(=O)N(C(N)=O)C(=O)C32)C1c1ccc(CN2CCCC2)cc1 (stereo not given) | -0.814 | -0.543 | -0.357 | 0.432 | -1.22 | -0.208 | -0.655 (inactive) | 0.234 | -0.137 | 0.0528 (inactive)
CC(C)C[C@@H]1NC(=O)[C@@H]2C[C@H](C(=O)NCCCCCN)[C@H](c3cccc(OCCO)c3)N2C1=O | 0.938 | 0.624 | 1.89 | 0.767 | 1.26 | 1.75 | 0.00134 (inactive) | -0.71 | -0.495 | -0.217 (inactive)
COc1ccc(C(=O)Nc2cccc(CN3C(=O)[C@]4(O[C@H](CCO)[C@@H]([Si](C)(C)c5ccc(OC)cc5)[C@@H]4C)c4ccccc43)c2)cc1 | -4.13 | -0.564 | -4.73 | -2.78 | -4.35 | -2.23 | -1.37 (inactive) | -0.73 | -1.96 | -6.33 (inactive)
COCCOC(=O)N1C(=O)[C@@]2(c3cc(C#Cc4ccc(OC)cc4)ccc31)[C@H](c1ccc(O)cc1)N1[C@H](c3ccccc3)[C@H](c3ccccc3)OC(=O)[C@H]1[C@@H]2C(=O)NC[C@H](O)c1ccccc1 | -0.828 | 1.44 | -0.55 | -1 | -2.16 | -1.99 | 2.46 (inactive) | -0.653 | -0.524 | 0.123 (inactive)
COc1ccc(C(O)C2C=CC3C(=O)N(c4ccccc4)C(=O)C3N2Nc2ccc(C(C)C)cc2)cc1OCc1ccccc1 (stereo not given) | 0.997 | -1.42 | 0.915 | -0.737 | -0.63 | -0.318 | -0.116 (inactive) | -0.427 | -0.173 | -0.193 (inactive)
CC(C)C[C@@H]1NC(=O)[C@H]2C[C@@H](C(=O)NCCCCCCN)[C@@H](c3ccc(O)cc3)N2C1=O | -0.145 | 0.106 | -0.766 | -0.495 | -0.953 | 0.414 | -0.217 (inactive) | -0.279 | 0.861 | -0.939 (inactive)
O=C(C1N=C(c2ccc(OCCCO)cc2)N(c2ccccc2)O1)N1CCOCC1 (stereo not given) | 0.895 | 0.349 | 0.0818 | 0.932 | 1.22 | 0.0222 | 0.645 (inactive) | -1.06 | -1.05 | 0.298 (inactive)
CCCC[C@@H]1C[C@H]1[C@@H](NC(=O)c1ccco1)c1ccc(Cl)cc1 | -2.3 | -0.679 | -0.746 | -1.95 | -2.24 | 2.38 | -0.732 (inactive) | -0.318 | -1.37 | 0.473 (inactive)
COCCOC(=O)N1C(=O)[C@@]2(c3cc(C#CC4(O)CCCCCC4)ccc31)[C@H](c1ccc(O)cc1)N1[C@H](c3ccccc3)[C@H](c3ccccc3)OC(=O)[C@H]1[C@@H]2C(=O)Nc1nc2ccccc2s1 | 0.3 | 0.974 | 0.702 | -1.55 | -1.47 | -2.78 | -1.11 (inactive) | -0.876 | 0.18 | -0.006 (inactive)
O=C1O[C@H](c2ccccc2)[C@H](c2ccccc2)N2[C@H]1[C@@H](C(=O)Nc1nc3ccccc3s1)[C@]1(C(=O)Nc3ccc(C#CC4(O)CCCCCC4)cc31)[C@H]2c1ccc(OCCO)cc1 | -0.128 | 1.45 | -0.318 | -1.89 | -2 | -3.77 | -0.727 (inactive) | -1.22 | -1.41 | 0.634 (inactive)
COc1ccc([Si](C)(C)[C@H]2[C@H](CC(=O)N3Cc4ccccc4C[C@H]3CO)O[C@@]3(C(=O)N(Cc4ccc(N5CCC5=O)cc4)c4ccccc43)[C@@H]2C)cc1 | -0.279 | 0.656 | -0.727 | -2.32 | -3.26 | 1.67 | 0.657 (inactive) | -1.04 | -0.928 | -0.0964 (inactive)
CC1CC/C=C\[C@H]2OC34C=CCN(Cn5nnc6ccccc65)C(=O)[C@H]3N(C(CO)C(C)C)C(=O)[C@@H]4C2C(=O)O1 (stereo not given in full) | 0.101 | 0.0716 | 0.0778 | 0.654 | -0.872 | -0.388 | -0.573 (inactive) | -0.637 | -0.454 | 0.238 (inactive)
CCC(CC)C(O)C1C=CC2C(=O)N(C)C(=O)C2N1Nc1ccccc1 (stereo not given) | 0.095 | -1.07 | 0.597 | -0.299 | -0.469 | -0.843 | -0.83 (inactive) | -0.802 | 0.0765 | 0.78 (inactive)
CCOC(=O)[C@H]1C/C=C/C[C@H](C(=O)OCC)C(=O)O[C@H]2[C@@H](OC)O[C@H](CO)[C@@H](OC(=O)Nc3cccc(F)c3)[C@@H]2OC1=O | -3.9 | -0.502 | -5.19 | -3.3 | -4.16 | -3.56 | 1.84 (inactive) | -0.959 | -1.99 | -5.95 (inactive)
COCCOC(=O)N1C(=O)[C@@]2(c3cc(C#Cc4ccc(OC)cc4)ccc31)[C@H](C(=O)N1CCCCCCC1)[C@H]1C(=O)O[C@H](c3ccccc3)[C@H](c3ccccc3)N1[C@@H]2c1ccc(OCCO)cc1 | 1.36 | 1.96 | 0.638 | -1.36 | 0.809 | 0.162 | -6.15 (inactive) | -0.19 | -0.987 | 1.62 (inactive)
COc1ccc(CCNC(=O)[C@@H]2c3ccccc3C(=O)N(C3Cc4ccccc4C3)[C@H]2c2ccc(CO)cc2)cc1 | 0.595 | 0.0644 | 0.0079 | -0.532 | -0.0245 | 1.6 | 0.00592 (inactive) | -0.78 | -0.0799 | 1.39 (inactive)
COCCOC(=O)N1C(=O)[C@@]2(c3cc(C#CC4=CCCCC4)ccc31)[C@H](c1ccc(O)cc1)N1[C@H](c3ccccc3)[C@H](c3ccccc3)OC(=O)[C@H]1[C@@H]2C(N)=O | 0.505 | 0.633 | -0.364 | -2.77 | -4.14 | -2.55 | 0.29 (inactive) | -0.902 | -1.19 | -0.954 (inactive)
CCCCC(=C=CC[C@@H](O)c1ccccc1OCCO)CCO | 0.499 | 0.337 | 0.595 | -0.0292 | 0.181 | 0.251 | -0.321 (inactive) | 0.11 | 0.502 | 0.245 (inactive)
CCCCc1cn(C[C@H](Cc2ccccc2)NC(=O)N[C@H](CO)CCc2oc(C(C)=O)c(C(=O)OC)c2C(=O)OC)nn1 | -0.601 | 0.813 | 0.132 | 0.787 | -1.22 | 0.173 | 0.273 (inactive) | 0.24 | 1 | -0.571 (inactive)
CC(C)(C)OC(=O)CC[C@]12N=C(c3ccc(OCCCO)cc3)O[C@H]1c1ccccc1N(CCS(=O)(=O)c1ccccc1)C2=O | 1.16 | 0.308 | 1.44 | -1.52 | -0.568 | -0.784 | 1.45 (inactive) | -1.09 | -0.719 | -1.71 (inactive)
COc1cc2c(cc1O)C(C1CC1)N(Cc1cc3c(cc1Br)OCO3)CC2 (stereo not given) | -3.4 | -0.204 | -3.79 | -3.15 | -4.48 | -1.85 | -0.457 (inactive) | -0.472 | -2.08 | -4.06 (inactive)
CC(C)N1C(=O)[C@@]2(Cc3ccccc31)c1ccccc1C(=O)N(C1CCCCC1)[C@H]2c1ccc(CO)cc1 | -0.0998 | 0.0621 | -0.775 | -0.546 | 0.0484 | 0.095 | 0.327 (inactive) | 0.378 | -1.79 | 2.32 (inactive)
C=CCNC(=O)[C@@H]1[C@H]2C(=O)O[C@H](c3ccccc3)[C@H](c3ccccc3)N2[C@H](c2ccc(OCCO)cc2)[C@@]12C(=O)Nc1ccc(C#Cc3ccc(OC)cc3)cc12 | -0.717 | 1.82 | -0.969 | -0.891 | -1.86 | -1.12 | 1.05 (inactive) | -0.592 | -0.913 | -1.03 (inactive)
CC(C)C(=C=CC[C@@H](O)c1ccccc1OCCO)CCO | 0.855 | -1.23 | -0.902 | -0.314 | 0.168 | -1.03 | 0.235 (inactive) | 0.719 | -0.0293 | 0.215 (inactive)
